According to PubChem BioAssay (EPA / NIEHS):
Calls of active or inactive are those of the source. The calls were made as follows: active = hit-call score of the fitted dose curve at least 0.9, where 1 is the maximum; inactive = score below 0.9.

Legend:
[1] = ATG_Ets_CIS: Attagene CIS-FACTORIAL HepG2 Assay for human Erythroblast Transformation Specific (ETS) (AID 2282941); settings: HepG2 ETS cis-reporter transcription, actives raise or lower the signal
How it was run: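 Endogenous transcription factor activity read as reporter mRNA via RT-PCR and capillary electrophoresis, with gain or loss fitted bidirectionally against DMSO. Human HepG2 liver cells, transiently transfected CIS reporter constructs, 24 h exposure.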

[2] = ATG_FoxO_CIS: Attagene CIS-FACTORIAL HepG2 Assay for human Forkhead box O (FoxO) (AID 2282943); settings: HepG2 Attagene cis-reporter, FoxO element, mRNA; actives raise or lower the signal
How it was run: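 Read-out: fluorescence of 6-FAM-labelled reporter cDNA fragments resolved by capillary electrophoresis. Transiently transfected HepG2 cells were dosed for 24 h; activity fitted in both directions relative to DMSO controls.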

[3] = ATG_GATA_CIS: Attagene CIS-FACTORIAL HepG2 Assay for human GATA Binding Protein (AID 2282944); settings: HepG2 GATA cis-element reporter, Attagene multiplex mRNA; actives raise or lower the signal
How it was run: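 HepG2 cells transiently transfected with multiplexed cis-element reporter units reflecting endogenous transcription factor activity; reporter mRNA measured after 24 h dosing by RT-PCR, 6-FAM labeling, HpaI digestion and capillary electrophoresis. Bidirectional fitting versus DMSO baseline.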

[4] = ATG_GRE_CIS: Attagene CIS-FACTORIAL HepG2 Assay for human Glucocorticoid Response Elements (GRE) (AID 2282947); settings: HepG2 GRE cis-reporter, Attagene multiplex mRNA; actives raise or lower the signal
How it was run: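 Read-out: fluorescent reporter-transcript fragments separated by capillary electrophoresis after RT-PCR. Transiently transfected HepG2 cells carrying cis-element-driven reporter units were dosed for 24 h; gain or loss of signal fitted against DMSO control.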

[5] = ATG_ISRE_CIS: Attagene CIS-FACTORIAL HepG2 Assay for human Interferon Regulatory Factor 1 (IRF1) binding to an Interferon-Stimulated Response Element (ISRE) (AID 2282948); settings: HepG2 ISRE cis-reporter (Attagene), mRNA transcription readout; actives raise or lower the signal
How it was run: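 Endogenous transcription factor activity read as reporter transcript abundance via RT-PCR and capillary electrophoresis. HepG2 cells transiently transfected, 24 h chemical exposure. Gain or loss fitted against DMSO baseline.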

[6] = ATG_M_32_CIS: Attagene CIS-FACTORIAL HepG2 Assay for M32 Transcription Factor (Internal Marker) (AID 2282949); settings: HepG2 Attagene cis-factorial M32 reporter, mRNA; actives raise or lower the signal;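 also: background control marker of the multiplexed CIS panel rather than a real target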
How it was run: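 Transient MRTU transfection of HepG2; 24 h compound treatment; TriZol RNA, oligo(dT) RT, reporter PCR, 6-FAM primer extension, HpaI cut, CE. Gain/loss of signal vs DMSO.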

[7] = ATG_M_06_CIS: Attagene CIS-FACTORIAL HepG2 Assay for M06 Transcription Factor (Internal Marker) (AID 2282950); settings: HepG2 Attagene CIS-FACTORIAL M06 internal marker reporter; actives raise or lower the signal
How it was run: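 HepG2 cells transiently transfected with cis-regulated multiple reporter transcription units were exposed to chemical for 24 h; reporter mRNA was quantified by RT-PCR, 6-FAM primer labelling, HpaI digestion and capillary electrophoresis, fitted bidirectionally against DMSO.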

[8] = ATG_GLI_CIS: Attagene CIS-FACTORIAL HepG2 Assay for human Zinc Finger Protein GLI1 (AID 2282945); settings: HepG2, Attagene cis-factorial reporter mRNA, GLI element; actives raise or lower the signal
How it was run: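 Transiently transfected HepG2 cells report endogenous transcription factor activity via cis-element-driven reporter units. After 24 h compound exposure, reporter mRNA was measured by RT-PCR with capillary electrophoresis; bidirectional fitting against DMSO baseline.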

[9] = biological target: Bile acid receptor (Homo sapiens) (UniProt Q96RI1); assay: ATG_IR1_CIS: Attagene CIS-FACTORIAL HepG2 Assay for human Nuclear Receptor Subfamily 1 Group H Member 4 (NR1H4), IR1 submotif (AID 2282946); settings: IR1 reporter transcription, actives raise or lower the signal
How it was run: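 Fluorescence of capillary-separated, HpaI-digested RT-PCR reporter products gave IR1-element mRNA induction in HepG2 cells 24 h after dosing. Endogenous transcription factors drove the cis-regulated reporters; activity was fitted bidirectionally against DMSO.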

Measured: AC50

Chain of Bile acid receptor (Homo sapiens) (Q96RI1 whole entry, looked up): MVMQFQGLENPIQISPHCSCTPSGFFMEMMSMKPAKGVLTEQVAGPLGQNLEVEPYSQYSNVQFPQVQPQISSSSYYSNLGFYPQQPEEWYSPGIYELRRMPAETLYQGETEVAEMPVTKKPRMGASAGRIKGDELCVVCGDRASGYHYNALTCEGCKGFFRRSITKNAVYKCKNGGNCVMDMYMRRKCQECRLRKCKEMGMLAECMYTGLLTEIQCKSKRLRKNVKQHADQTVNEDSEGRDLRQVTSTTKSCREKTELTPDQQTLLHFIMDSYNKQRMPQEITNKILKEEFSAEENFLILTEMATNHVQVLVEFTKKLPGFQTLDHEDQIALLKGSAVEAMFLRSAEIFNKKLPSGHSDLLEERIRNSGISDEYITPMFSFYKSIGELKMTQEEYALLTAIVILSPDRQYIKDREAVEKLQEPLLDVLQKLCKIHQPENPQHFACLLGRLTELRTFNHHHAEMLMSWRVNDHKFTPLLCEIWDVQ

CC(C)(c1ccccc1)c1cc(-n2nc3ccccc3n2)c(O)c(C(C)(C)c2ccccc2)c1
not listed: [8] | [9]
inactive: all other assays above

Cc1cc(C)cc(C)c1
not listed: [4] | [8] | [9]
inactive: all other assays above

CN(C)c1ccc(N=O)cc1
active: [9] 9.69 µM | [4] 23.6 µM | [5] 9.25 µM
inactive: all other assays above

C=CC(=O)OCC(COC(=O)C=C)(COC(=O)C=C)COC(=O)C=C
inactive: [3] | [4] | [6] | [7]
active: [1] 33.4 µM | [2] 8.71 µM | [9] 12.2 µM

Cc1cc(-c2cc(C)c(N)c(C)c2)cc(C)c1N
not listed: [2] | [9]
inactive: all other assays above

COCC(=O)N(c1c(C)cccc1C)[C@H](C)C(=O)OC
not listed: [4]
inactive: all other assays above

c1ccc(-c2cccc(-c3ccccc3)c2)cc1
not listed: [4] | [5]
inactive: all other assays above

CC(C)CC(C)(c1ccc(O)cc1)c1ccc(O)cc1
active: [5] 11.1 µM
not listed: [9]
inactive: all other assays above

C=CCCl
not listed: [2] | [9]
inactive: all other assays above

CCCCCCCCCCCCBr
not listed: [8] | [9]
inactive: all other assays above

CCN(CCO)CCO
not listed: [9]
inactive: all other assays above

Cc1cc(Cl)ccc1OC(C)C(=O)O (stereo not given)
inactive: [1] | [3] | [6] | [7]

O=C(NC(=O)c1c(F)cccc1F)Nc1cc(Cl)c(OC(F)(F)C(F)C(F)(F)F)cc1Cl (stereo not given)
inactive: all assays above

CC(C)N(C(=O)CCl)c1ccccc1
active: [2] 33.4 µM
not listed: [9]
inactive: all other assays above

ClCCN1CCOCC1
inactive: all assays above

CCC[CH2][Sn]([CH2]CCC)([CH2]CCC)[CH2]CCC
active: [9] 0.378 µM | [5] 11.1 µM
inactive: all other assays above

CCCCCCCCCCCCOS(=O)(=O)O
not listed: [9]
inactive: all other assays above

CCOP(=O)(OCC)SCCSCC
not listed: [4] | [9]
inactive: all other assays above

O=C1c2ccccc2C(=O)C1C(=O)C(c1ccccc1)c1ccc(Cl)cc1 (stereo not given)
inactive: [3] | [4] | [6]
active: [1] 182 µM | [2] 54.6 µM | [8] 166 µM | [5] 20 µM | [7] 88.4 µM

CC(C)[N+](=O)[O-]
not listed: [2] | [9]
inactive: all other assays above

CC[N+](CC)(CC)CC
not listed: [5] | [9]
inactive: all other assays above

Cc1cc(Cl)ccc1O
inactive: all assays above

C=CC(=O)[O][Sn]([CH2]CCC)([CH2]CCC)[CH2]CCC
active: [3] 0.536 µM | [8] 0.602 µM | [9] 0.0956 µM | [4] 0.412 µM
inactive: all other assays above

FC(F)OCC(F)(F)C(F)(F)F
not listed: [2]
inactive: all other assays above

O=C1C[C@@H]2OCC=C3CN4CC[C@]56c7ccccc7N1[C@H]5[C@H]2[C@H]3C[C@H]46
not listed: [4] | [9]
inactive: all other assays above

CC(C)[C@H](C(=O)OC(C#N)c1cccc(Oc2ccccc2)c1)c1ccc(OC(F)F)cc1 (stereo not given in full)
inactive: all assays above

CN(C1CCCCC1)C1CCCCC1
not listed: [9]
inactive: all other assays above

Cc1c([N+](=O)[O-])c(C)c([N+](=O)[O-])c(C(C)(C)C)c1[N+](=O)[O-]
active: [5] 22.5 µM
not listed: [8] | [9]
inactive: all other assays above

CC(C)C(C)(N)C#N (stereo not given)
inactive: all assays above

CC1(C)COP(Oc2ccccc2)OC1
inactive: all assays above

CCOP(=S)(OCC)SCS(=O)(=O)C(C)(C)C
active: [9] 34.8 µM
inactive: all other assays above

C[CH2][Hg][S]c1ccccc1C(=O)O
active: [1] 3.71 µM | [3] 1.99 µM | [5] 6.49 µM
not listed: [2]
inactive: all other assays above

CCOC(=O)CC(=O)CCl
active: [1] 26.4 µM | [8] 26.1 µM | [5] 31.2 µM
not listed: [9]
inactive: all other assays above

C=CCN=C=S
not listed: [4]
inactive: all other assays above

O=C(O)CC(O)(CC(=O)O)C(=O)O
not listed: [4] | [8] | [9]
inactive: all other assays above

OC(c1ccc(Cl)cc1)(c1ccc(Cl)cc1)c1cccnc1
active: [8] 9.04 µM | [9] 13.6 µM
inactive: all other assays above

Cc1ccc(OP(=O)(Oc2ccc(C)cc2C)Oc2ccc(C)cc2C)c(C)c1
active: [8] 25.7 µM
not listed: [5]
inactive: all other assays above

COc1ccccc1N
not listed: [4] | [9]
inactive: all other assays above
